From the supplement of paper PMC9135407 come the findings set out here.

In the experiment the test system is primary human hepatic stellate cells (donor 1). As to the kind of experiment: scaled lipid accumulation score (0 = DMSO-like, 1 = nortriptyline-like); higher = stronger HSC inactivation (lipid re-accumulation), active = hit call of the paper. The following applies: 48 h.
The mark [1] stands for this setting: library stock concentration: 1 mM.
[2] abbreviates: library stock concentration: 3.33 mM.
The mark [3] stands for this setting: library stock concentration: 10 mM.
Where [4] appears, read: library stock concentration: 400 uM.
Setting [5] is: library stock concentration: 2 mM.

“And” between values parts separate entries of the source, which are not always exact repeats. Equal entries are not always repeated. Structures can show the parent of a compound that is named as a salt. In all, about 5,800 compounds went through this assay and about 620 (11%) showed activity. This is one part of a sample in which actives are shown more often than they occur. A number with no mark means an inactive call.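 The calls were made as follows: active = score above a cut-off or among the top three wells of a plate; in these data no inactive exceeds 0.85.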

Turning to `O=C(O)CCC/C=C\C[C@@H]1[C@@H](/C=C/[C@@H](O)COc2cccc(C(F)(F)F)c2)[C@H](O)C[C@@H]1O` [Fluprostenol], the “scaled lipid accumulation score” value under setting [1] was 0.005 and ≤ -0.021.

For the molecule `Cn1c(=O)cc(N2CCC[C@@H](N)C2)n(Cc2cc(F)ccc2C#N)c1=O` [Trelagliptin], the “scaled lipid accumulation score” value under setting [2] was ≤ -0.009 and the “scaled lipid accumulation score” value under setting [3] is ≤ 0.

`O=C(O)CCC/C=C\C[C@H]1C(=O)C=C[C@@H]1/C=C/[C@@H](O)CCc1ccccc1` [17-phenyl trinor Prostaglandin A2]: the “scaled lipid accumulation score” value under setting [1] was ≤ 0. For the molecule `Cc1cc([N+](=O)[O-])ccc1NS(=O)(=O)c1cc(Cl)ccc1Cl`, the “scaled lipid accumulation score” value is ≤ -0.009 under setting [2] and 0.147 under setting [3].

On to `Nc1nc2c(cnn2CCc2ccccc2)c2nc(-c3ccco3)nn12`, for which the “scaled lipid accumulation score” value under setting [3] is 0.583.

Consider `CCCCC[C@@](C)(O)/C=C/[C@H]1[C@H](O)CC(=O)[C@@H]1C/C=C\CCCC(=O)O` [15(R)-15-methyl Prostaglandin E2], for which the “scaled lipid accumulation score” value under setting [1] was ≤ 0. Same read-out and setting: in the case of `CCCCC/C=C\C/C=C\C/C=C\C/C=C\CCCC(=O)O[C@@H](CO)COCCCCCCCCCCCCCCCC` [1-Hexadecyl-2-arachidonoyl-glycerol] it was 0.044. On to `CC(C)Oc1ccc(C(=O)N[C@H](CNC(=O)CN(C)C)Cc2ccc(-c3cn4cccc([C@H](C)O)c4n3)cc2)cc1Cl` [listing 1 of 2 here], for which, under setting [3], the “scaled lipid accumulation score” value was 0.882 (active). With `CC(C)Oc1ccc(C(=O)N[C@H](CNC(=O)CN(C)C)Cc2ccc(-c3cn4cccc([C@H](C)O)c4n3)cc2)cc1Cl` [listing 2 of 2 here], under setting [2], the “scaled lipid accumulation score” value was 0.464. As for `CCCCCCCC/C=C\CCCCCCCC(=O)N[C@H](CO)Cc1ccc(O)cc1`, under setting [1], the “scaled lipid accumulation score” value was ≤ 0. On to `COCCOc1cc2ncnc(Cl)c2cc1OCCOC`, for which, under setting [3], the “scaled lipid accumulation score” value was ≤ 0. In the case of `O=C(O)COCCN1CCN(C(c2ccccc2)c2ccc(Cl)cc2)CC1` (stereo not drawn) [Cetirizine dihydrochloride], the “scaled lipid accumulation score” value was 0.024. Besides, the “scaled lipid accumulation score” value under setting [3] is 0.244 and ≤ -0.001.

Consider `CN1CCC[C@@H]1CCO[C@](C)(c1ccccc1)c1ccc(Cl)cc1` [Clemastine], for which the “scaled lipid accumulation score” value under setting [3] is 0.362. With `CN1CCC[C@@H]1CCO[C@](C)(c1ccccc1)c1ccc(Cl)cc1` [Clemastine fumarate] [listing 1 of 2 here], the “scaled lipid accumulation score” value (library stock concentration: 5.8 mM) is 0.885 (active). For the molecule `CN1[C@@H](CC(=O)c2ccccc2)CCC[C@H]1C[C@H](O)c1ccccc1` [Lobeline alpha (-) hydrochoride], the “scaled lipid accumulation score” value was 0.216. As to `CSc1ccc2c(c1)N(CCC1CCCCN1C)c1ccccc1S2` (stereo not drawn) [Thioridazine hydrochloride], the “scaled lipid accumulation score” value was 0.711. Besides, the “scaled lipid accumulation score” value (library stock concentration: 4.9 mM) is 0.586. The “scaled lipid accumulation score” value under setting [3] was 0.072 and 0.283. On to `O=C(O)COCCN1CCN(C(c2ccccc2)c2ccc(Cl)cc2)CC1` (stereo not drawn) [Cetirizine], for which the “scaled lipid accumulation score” value under setting [3] was ≤ 0. As for `CSc1ccc2c(c1)N(CCC1CCCCN1C)c1ccccc1S2` (stereo not drawn) [Thioridazine HCl], the “scaled lipid accumulation score” value (library stock concentration: 5.4 mM) is 0.47. `CN1[C@@H](CC(=O)c2ccccc2)CCC[C@H]1C[C@H](O)c1ccccc1` [Lobeline]: the “scaled lipid accumulation score” value (library stock concentration: 5.9 mM) was ≤ -0.006.

For `CN1[C@@H](CC(=O)c2ccccc2)CCC[C@H]1C[C@H](O)c1ccccc1` [alpha-Lobeline hydrochloride], the “scaled lipid accumulation score” value under setting [3] was 0.493. Still for that read-out and setting: under `CN1CCCC1CCOC(C)(c1ccccc1)c1ccc(Cl)cc1.O=C(O)/C=C/C(=O)O` (stereo not drawn) [Clemastine fumarate] stands 0.942 (active). On to `O=C(O)COCCN1CCN(C(c2ccccc2)c2ccc(Cl)cc2)CC1` (stereo not drawn) [Cetirizine DiHCl], for which the “scaled lipid accumulation score” value by setting is: under setting [2], ≤ 0; under setting [3], ≤ 0. In the case of `CN(C)C(=O)C(CCN1CCC(O)(c2ccc(Cl)cc2)CC1)(c1ccccc1)c1ccccc1` [Loperamide hydrochloride], the “scaled lipid accumulation score” value is 0.682. The “scaled lipid accumulation score” value under setting [3] was 0.699 and 0.787.

As for `CN1[C@@H](CC(=O)c2ccccc2)CCC[C@H]1C[C@H](O)c1ccccc1`, the “scaled lipid accumulation score” value under setting [3] is ≤ 0. On the same count and under the same terms, in the case of `O=C(O)COCCN1CCN([C@H](c2ccccc2)c2ccc(Cl)cc2)CC1` it was ≤ 0; in that of `O=C(O)COCCN1CCN(C(c2ccccc2)c2ccc(Cl)cc2)CC1` (stereo not drawn) [Cetirizine hydrochloride], ≤ -0.027.

For the molecule `CN1CCC[C@@H]1CCO[C@](C)(c1ccccc1)c1ccc(Cl)cc1` [Clemastine fumarate] [listing 2 of 2 here], the “scaled lipid accumulation score” value was 0.619. With `CN1CCC[C@@H]1CCO[C@](C)(c1ccccc1)c1ccc(Cl)cc1` [Clemastine Fumarate], the “scaled lipid accumulation score” value was 0.249 under setting [2] and 0.819 under setting [3]. The like results for `CN(C)C(=O)C(CCN1CCC(O)(c2ccc(Cl)cc2)CC1)(c1ccccc1)c1ccccc1` [Loperamide HCl] were, in that order, 0.485 and 0.611. `CN1[C@@H](CC(=O)c2ccccc2)CCC[C@H]1C[C@H](O)c1ccccc1` [Lobeline hydrochloride]: the “scaled lipid accumulation score” value under setting [3] was ≤ 0 and 0.256. On to `CN1CCC[C@@H]1CCO[C@](C)(c1ccccc1)c1ccc(Cl)cc1.O=C(O)/C=C/C(=O)O` [Clemastine fumarate], for which the “scaled lipid accumulation score” value under setting [3] is 0.861 (active). With `CCCCCCCCCC(=O)OCC(CO)OC(=O)CCCCCCCCC` (stereo not drawn) [1,2-Didecanoyl-glycerol (10:0)], the “scaled lipid accumulation score” value under setting [1] was ≤ -0.021.

Consider `CCCCCCCCCC(=O)OCC(CO)OC(=O)CCCCCCCCC` (stereo not drawn) [1,2-Didecanoyl-sn-glycerol], for which the “scaled lipid accumulation score” value under setting [1] was ≤ 0. On to `CCCCCC(O)C=CC1CC2CC(C1CC=CCCCC(=O)O)C2(C)C` [15(R)-Pinane Thromboxane A2], for which the “scaled lipid accumulation score” value under setting [1] was ≤ 0. As for `Cc1onc(-c2ccccc2)c1-c1ccc(S(N)(=O)=O)cc1`, the “scaled lipid accumulation score” value under setting [3] was ≤ 0. As to `Cc1onc(-c2ccccc2)c1-c1ccc(S(N)(=O)=O)cc1` [Valdecoxib], the “scaled lipid accumulation score” value runs as follows: under setting [2], ≤ 0; under setting [3], 0.226 and 0.088. As to `CCCCCCCCCCCCCCCC(=O)OC` [Palmitic Acid methyl ester], the “scaled lipid accumulation score” value under setting [1] was 0.031. On the same count and under the same terms, under `O=P(O)(O)OC1C(O)C(OP(=O)(O)O)C(O)C(OP(=O)(O)O)C1O` [D-myo-Inositol-1,3,5-triphosphate (sodium salt)] stands 0.025.

For the molecule `O=C(O)Cc1sc(-c2ccccc2)nc1-c1ccc(Cl)cc1` [Fentiazac], the “scaled lipid accumulation score” value (library stock concentration: 6.1 mM) is 0.006.

As to `CCCCC[C@H](O)/C=C/[C@H]1CCC(=O)[C@@H]1CCCCCCC(=O)O` [11-deoxy Prostaglandin E1], under setting [1], the “scaled lipid accumulation score” value was 0.015. With `CC(C)=CCC[C@](C)(O)C1CC=C(C)CC1` (stereo partly drawn) [Bisabolol], the “scaled lipid accumulation score” value under setting [3] is 0.049. Consider `Cl.Cl.NC1(c2ccc(-c3nc4ccn5c(=O)[nH]nc5c4cc3-c3ccccc3)cc2)CCC1` [listing 1 of 2 here], for which the “scaled lipid accumulation score” value reads like this: under setting [2], 1.35 (active); under setting [3], 1.02 (active). On to `Cl.Cl.NC1(c2ccc(-c3nc4ccn5c(=O)[nH]nc5c4cc3-c3ccccc3)cc2)CCC1` [listing 2 of 2 here], for which the “scaled lipid accumulation score” value by setting is: under setting [4], 1.07 (active); under setting [5], 1.23 (active). With `O=C1C(=Cc2ccc(O)cc2)C2=Nc3ccccc3C2=C1C1=C2C(=Nc3ccccc32)C(=Cc2ccc(O)cc2)C1=O` [Scytonemin, Lyngbya sp.], the “scaled lipid accumulation score” value under setting [2] is ≤ 0. On to `COc1ccc2cc(C(C)C(=O)O)ccc2c1` (stereo not drawn) [Naproxen(+)], for which the “scaled lipid accumulation score” value by setting is: (library stock concentration: 8.7 mM) 0.014; under setting [3], ≤ 0. Regarding `CCCCCC(=O)CC[C@@H]1[C@@H](C/C=C\CCCC(=O)OC(C)C)[C@@H](O)C[C@H]1O`, under setting [1], the “scaled lipid accumulation score” value is ≤ 0.

`Nc1nc2[nH]c(=O)[nH]c2c(=O)[nH]1` [8-hydroxy Guanine (hydrochloride)]: under setting [1], the “scaled lipid accumulation score” value is ≤ 0. On the same count and under the same terms, in the case of `CCCCC1C(=O)CCC2C(CCCCCCC(=O)O)C(=O)CC12` (stereo not drawn) [Bicyclo Prostaglandin E1] it was ≤ 0.

Turning to `CC(C)c1ccc2c(c1)CC[C@H]1[C@](C)(CN)CCC[C@]21C` [Lylamine hydrochloride], under setting [3], the “scaled lipid accumulation score” value is 0.527. In the case of `CC(C)c1ccc2c(c1)CC[C@H]1[C@](C)(CN)CCC[C@]21C.Cl` [Leelamine (hydrochloride)], the “scaled lipid accumulation score” value under setting [1] was 0.297 (active).

For the molecule `CCCCCCCCCCCC(=O)NC[C@]1(C)CCC[C@]2(C)c3ccc(C(C)C)cc3CCC12` (stereo partly drawn) [Lauric Acid Leelamide], the “scaled lipid accumulation score” value under setting [1] was 0.012. In the case of `CN(C)C(=O)c1ccc(S(=O)(=O)c2ccc(NC(=O)C(C)(O)C(F)(F)F)c(Cl)c2)cc1` (stereo not drawn), the “scaled lipid accumulation score” value was ≤ -0.009 under setting [2] and ≤ 0 under setting [3].

Take `CCCC/C=C/C=C/C=C\CCCCCCCC(=O)O` [9(Z),11(E),13(E)-Octadecatrienoic Acid]: the “scaled lipid accumulation score” value under setting [1] is ≤ 0. For the molecule `O=C1Nc2ccc(-c3cccnc3)cc2/C1=C/c1ccc[nH]1` [JAK3 Inhibitor VI], the “scaled lipid accumulation score” value under setting [2] is ≤ 0.

Regarding `Cc1ccc(NC(=O)Nc2cc(C(F)(F)F)ccc2F)cc1Nc1ccc2c(c1)NC(=O)/C2=C\c1ccc[nH]1`, the “scaled lipid accumulation score” value (library stock concentration: 80 uM) was 0.038 and the “scaled lipid accumulation score” value under setting [4] was 0.353.

For the molecule `Cc1ccc(NC(=O)Nc2cc(C(F)(F)F)ccc2F)cc1Nc1ccc2c(c1)NC(=O)C2=Cc1ccc[nH]1`, the “scaled lipid accumulation score” value is 1.14 (active) under setting [5] and 1.61 (active) under setting [3].

On to `CCCCc1c(-c2ccc(OC)cc2)[nH]c2nccnc12` [Aloisine, RP106], for which, under setting [2], the “scaled lipid accumulation score” value was 0.036. Turning to `N#C/C(=C(/N)Sc1ccccc1N)c1cccc(C(O)c2ccncc2)c1` (stereo not drawn) [MEK Inhibitor I], the “scaled lipid accumulation score” value under setting [2] was ≤ 0. Take `NC(=O)N1c2ccccc2C=Cc2ccccc21`: under setting [3], the “scaled lipid accumulation score” value is ≤ 0. Consider `OCCN1CCN(CCCN2c3ccccc3Sc3ccc(Cl)cc32)CC1` [Perphenazine] [listing 1 of 2 here], for which the “scaled lipid accumulation score” value is 0.75. For the same molecule, the “scaled lipid accumulation score” value (library stock concentration: 5 mM) is 0.605. Further, under setting [3], the “scaled lipid accumulation score” value was 0.329. Turning to `CN1CCN(CCCN2c3ccccc3Sc3ccc(Cl)cc32)CC1` [Prochlorperazine edisylate], the “scaled lipid accumulation score” value (library stock concentration: 3.5 mM) is 0.713 and the “scaled lipid accumulation score” value under setting [3] is 0.523.

As to `Cl.Cl.OCCN1CCN(CCCN2c3ccccc3C=Cc3ccccc32)CC1` [Opipramol dihydrochloride], the “scaled lipid accumulation score” value under setting [3] was 0.885 (active).

On to `NC(=O)N1c2ccccc2C=Cc2ccccc21` [Carbamazepine], for which the “scaled lipid accumulation score” value is ≤ 0. The “scaled lipid accumulation score” value under setting [2] is 0.025. Further, the “scaled lipid accumulation score” value under setting [3] is ≤ 0 and 0.28. In the case of `OCCN1CCN(CCCN2c3ccccc3Sc3ccc(Cl)cc32)CC1` [Perphenazine] [listing 2 of 2 here], the “scaled lipid accumulation score” value under setting [3] was 0.916 (active).

For the molecule `OCCN1CCN(CCCN2c3ccccc3Sc3ccc(Cl)cc32)CC1`, under setting [3], the “scaled lipid accumulation score” value is 0.962 (active). As to `CN1CCN(CCCN2c3ccccc3Sc3ccc(Cl)cc32)CC1` [Prochlorperazine dimaleate], the “scaled lipid accumulation score” value was 0.696. Moreover, the “scaled lipid accumulation score” value under setting [3] was 0.815.
